Source: PubChem (several laboratories)
This is one part of a sample in which hits are shown more often than they occur.
FXIIa mix inh = blocks human factor XIIa in pooled compound mixtures. purified FXIIa, fluorogenic substrate. inhibition, % at 5 µM. 62,000 tested, 0.2% active;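 further: 0% = enzyme without compound and 100% = no enzyme blank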
Target sequence (P00748 20-372 limits assumed): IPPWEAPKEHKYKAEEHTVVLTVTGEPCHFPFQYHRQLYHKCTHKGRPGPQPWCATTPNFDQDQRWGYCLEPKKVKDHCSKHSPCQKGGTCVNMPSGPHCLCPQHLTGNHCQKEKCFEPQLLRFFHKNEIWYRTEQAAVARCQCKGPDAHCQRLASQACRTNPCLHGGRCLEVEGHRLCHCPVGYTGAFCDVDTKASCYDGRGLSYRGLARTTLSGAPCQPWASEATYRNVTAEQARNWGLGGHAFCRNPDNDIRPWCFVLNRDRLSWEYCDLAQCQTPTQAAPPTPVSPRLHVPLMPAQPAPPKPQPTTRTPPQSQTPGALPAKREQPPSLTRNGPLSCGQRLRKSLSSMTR
Target sequence (P00748 373-615 limits assumed): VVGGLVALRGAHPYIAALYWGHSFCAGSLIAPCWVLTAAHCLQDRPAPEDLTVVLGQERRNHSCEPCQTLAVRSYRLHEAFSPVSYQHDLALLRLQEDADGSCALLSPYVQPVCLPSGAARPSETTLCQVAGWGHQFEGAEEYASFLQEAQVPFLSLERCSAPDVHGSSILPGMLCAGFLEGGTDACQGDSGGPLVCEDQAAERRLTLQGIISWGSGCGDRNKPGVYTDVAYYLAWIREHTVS
Calb biofilm kill = kills Candida albicans biofilms. C. albicans biofilm + clotrimazole, Alamar Blue. inhibition, % at 6 µM. 85,000 tested, 0.14% active. AID 834;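 active means inhibition above 20%; inactive means inhibition below 20%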;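 further: preformed 24 hr biofilms exposed to compound for 48 hr; 0% = biofilm without compound and 100% = blank killed by clotrimazole plus chlorhexidine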
D1 allo mod = allosterically modulates the human D1 dopamine receptor | P21728 | HEK293 D1, CRE-luciferase, dopamine EC30 potentiation; actives deviate in either direction | B-score at 10 µM | 58,000 tested, 5.9% active;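 active means luminescence count or its row- and column-corrected plate score outside the 99.7% band of the plate's sample wells, on either side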
FXIa mix inh = blocks human factor XIa in pooled compound mixtures | P03951 | purified FXIa, fluorogenic substrate | inhibition, % at 5 µM | 62,000 tested, 0.19% active | AID 680;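 further: each value is inhibition by a whole ten-compound pool holding the compound; 0% = enzyme with no mixture and 100% = wells lacking enzyme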
HePTP inh = inhibitors of human HePTP phosphatase; inhibition, % at 20 µM; P35236; 110,000 tested, 0.64% active; recombinant HePTP phosphatase activity, OD absorbance; in the data active means inhibition above about 50%;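 further: plate controls were vehicle for no effect and reference inhibitor for full effect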
TNAP act mid DEA = activates human TNAP at intermediate phosphate acceptor concentration; activation factor at 20 µM; purified TNAP, CDP-star luminescence, 100 mM DEA, 30 min; hits give high values; scale: 0 levamisole-inhibited, 1 vehicle-only enzyme; AID 813; 64,000 tested, under 10 active; P05186;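 active means activation factor of at least 2 at 20 µM, relative to controls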
D1 PAM confirm = confirmation of human D1 dopamine receptor allosteric modulators; shares compounds with D1 allo mod; HEK293 D1 CRE-luciferase, dopamine EC30 potentiation; hits give high values; luminescence at 10 µM; 2,200 tested, 88% active; AID 642;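 active means luminescence in either of two replicates above the same-plate mean plus 3 SD of the low-dose dopamine control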
D1 ag no DA = activates D1 CRE-luciferase signal without dopamine present | shares compounds with D1 allo mod | HEK293 D1 CRE-luciferase, luminescence, no dopamine; hits give high values | 1,900 tested, 0.8% active | luminescence at 10 µM; in the data active means luminescence above about 3900
Isoprot counter = isoproterenol response counter-screen activity for D1 modulators. 2,200 tested, 63% active. luminescence at 10 µM. HEK293 D1 CRE-luciferase, isoproterenol EC30 counter-screen; hits give high values. shares compounds with D1 allo mod. AID 647;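 active means luminescence in either replicate above plate mean of wells with a partly effective reference agonist dose plus 3 SD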;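 further: isoproterenol raises cAMP through native beta-adrenoceptor Gs so signal bypasses D1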
Starred values were filed as active, the others as inactive; / = not tested or not shown. Unless noted, no stated cut-off is given here; in the data, active means inhibition above about 20% (passing the limit was not always enough); inactive means the rest.

SMILES	FXIIa mix inh	Calb biofilm kill	D1 allo mod	FXIa mix inh	HePTP inh	TNAP act mid DEA	D1 PAM confirm	D1 ag no DA	Isoprot counter
O=C1NC(=S)NC(=O)C1=Cc1ccc(-c2ccc(C(=O)O)cc2)o1	/	/	/	/	49	/	/	/	/
CCC(C)c1ccc(OCCOc2ccc(C=C3C(=O)NC(=O)NC3=O)cc2)cc1 (stereo not given)	/	/	/	/	14	/	/	/	/
CCOC(=O)c1cc2c(cn1)[nH]c1ccccc12	3	4	16*	2	12	0.8	15472*	1484	3188*
Cc1nn(Cc2ccccc2)c(C)c1C(=O)OCC(=O)Nc1ccccc1SCC#N	7	9	4.2*	0	8	0.9	8752*	/	3224*
Cc1ccc(Cc2c(C)nc3nc(SCC(=O)N4CCC5(CC4)OCCO5)nn3c2C)cc1	/	6	/	/	/	/	/	/	/
CC(=NCc1cccnc1)c1c(O)n(C2CCCCC2)c(=O)[nH]c1=O	6	7	6*	-1	-5	0.9	9208*	1480	3100*
CCC(=NCc1ccco1)c1c(O)n(C2CCCCC2)c(=O)[nH]c1=O	25	5	14*	3	-5	0.9	16640*	832	4524*
CCC(=NCCCN(CC)CC)c1c(O)n(C2CCCCC2)c(=O)[nH]c1=O	-20	5	0.47	6	-8	1	/	/	/
Cc1nc2ncnn2c(C)c1CCC(=O)N1CCC2(CC1)OCCO2	1	3	2.8*	9	7	1	5300	1580	3476
CCCCc1nc2ccccc2c(=O)n1-c1ccc(O)cc1	2	-1	3.7*	7	10	0.9	8012*	1524	3840*
CC(=NCc1ccco1)c1c(O)n(Cc2ccccc2)c(=O)[nH]c1=O	-3	3	4.5*	-2	-6	0.9	10196*	1640	2956*
CCOc1ccc(-n2c(CC)nc3ccccc3c2=O)cc1	-17	-2	0.073	0	10	1	/	/	/
Cc1nc2cc(-c3ccccc3)nn2c(C)c1CCC(=O)N1CCC2(CC1)OCCO2	10	-2	0.79	5	-6	1	/	/	/
CC12CCC(C/C1=N/O)C(C)(C)N2 (stereo not given)	/	/	/	/	-7	/	/	/	/
CCCCn1c(O)c(C(CC)=Nc2ccc(C(=O)O)cc2)c(=O)[nH]c1=O	5	-1	0.6	-29	7	0.9	/	/	/
COc1ccc(CN2CCN(Cc3ccc(F)cc3)CC2)cc1	/	/	/	/	2	/	/	/	/
Cc1[nH]c2c(C(F)(F)F)cccc2c1CCN	16	2	7.8*	6	5	0.9	5580	/	2156
O=c1[nH]c(=O)n(Cc2ccc(F)cc2)c(O)c1C=NCCCN1CCOCC1	12	/	-0.52	-30	-7	0.8	/	/	/
CCCCn1c(O)c(C(CC)=NCc2ccc3c(c2)OCO3)c(=O)[nH]c1=O	-7	6	7.4*	6	5	0.9	12520*	1728	3448*
CCc1cc(C)cc(OCCOc2ccccc2C=C2C(=O)NC(=S)NC2=O)c1	/	/	/	/	-3	/	/	/	/
COC(=O)c1c(C)n(Cc2ccco2)c2ccc(O)cc12	/	5	/	/	/	/	/	/	/
O=c1c2ccccc2nc(-c2ccc(Cl)cc2Cl)n1-c1ccc(Br)cn1	/	/	/	/	-17	/	/	/	/
Cc1nc2c(-c3ccc(F)cc3)c(C)nn2c(C)c1CCC(=O)N1CCC2(CC1)OCCO2	4	2	6.1*	-3	0	0.9	7792*	1504	3452*
COc1cc(C)cc2oc(=O)c3c(c12)CCCC3	/	/	/	/	1	/	/	/	/
CCOC(=O)c1c(C)n(Cc2ccco2)c2ccc(OC)cc12	39	9	3.9*	14	-9	1	5008	1440	2384
CCC(=NCc1cccnc1)c1c(O)n(C2CCCCC2)c(=O)[nH]c1=O	4	5	15*	2	10	0.9	9572*	1408	4052*
Cc1n[nH]c(C)c1CCN	-4	-6	0.057	1	0	0.9	/	/	/
CCCCCn1c(=O)c(C(=O)Nc2ccccc2F)c(O)c2ccccc21	/	/	/	/	-8	/	/	/	/
O=c1[nH]c(=O)n(CCc2ccc(F)cc2)c(O)c1C=NCCCN1CCOCC1	2	7	12*	3	4	0.8	4420	2264	2144
